HT1080NT lethal: kills 2HG-producing HT-1080-NT fibrosarcoma cells. HT-1080-NT fibrosarcoma viability, CellTiter-Glo ATP luminescence, 48 h. Potency, µM (doses to about 46.1 µM), for inactives: at the highest dose activity, negative = less viability, hits mostly cytotoxic. 1.6% of 360,000 active. AID 686970;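 also: NT is the 2HG producing partner of a matched IDH1 knockdown line; potency is read from the fitted curve at half-maximal effect; 0% = DMSO-treated cells and -100% = media-only wells without cells; nearly all actives have a fitted effect of over 55% in size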
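Viability of the 2HG-overproducing fibrosarcoma line after 48 hours of compound exposure at 37 degrees C was determined by luminescence with CellTiter-Glo, and concentration-effect curves were then fitted and categorized.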
TDP1 cell CPT: DT40-hTDP1 cell growth loss with CPT; 12% of 420,000 active; Potency, µM (doses to about 46.2 µM), for inactives: top-dose activity change, negative = growth inhibition, usual class: inhibitors; chicken DT40 Tdp1-/-;hTDP1 cells + 20 nM CPT, ATP luminescence, 48 h; also: potency is read from the fitted curve at half-maximal effect; nearly all actives have a fitted effect of over 55% in size
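Chicken DT40 Tdp1-/- cells complemented with human TDP1, 400 cells/well, exposed to compounds plus 20 nM camptothecin for at least 48 h at 37 C; viability read as ATP content by CellTiter-Glo luminescence.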
HT1080 IDH1KD tx: kills HT-1080 cells with IDH1 knockdown | HT-1080 IDH1 knockdown viability, ATP luminescence, 48 h | Potency, µM (series often up to 46.1 µM), without a hit: at the top dose activity, negative = toxicity, actives largely listed as cytotoxic | 2% of 360,000 active | AID 686971;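 also: potency is read from the fitted curve at half-maximal effect; 0% = DMSO wells and -100% = cell-free medium wells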
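CellTiter-Glo luminescence after 48 h compound exposure at 37 degrees C of IDH1-knockdown HT-1080 cells in 5% FBS RPMI. %Activity scaled between DMSO wells and cell-free media wells, with curves fitted and assigned curve classes.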
IL1B secr inh: inflammasome signaling inhibition, IL-1 beta readout | activity change, % at 57.5 µM | 4.7% of 360,000 active | AID 743279 | THP-1 LPS/ATP IL-1B secretion, AlphaLISA, 16 h; stronger effect = lower value; in the data active = activity change below about -50%; inconclusive = mostly about -30% to -49%
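Secreted IL-1B measured by AlphaLISA bead assay after 16 h compound exposure of THP-1 cells; compounds (final up to 57.5 uM) added 1 h before LPS (250 ng/mL) and ATP (1.25 mM) stimulation; lower signal means less secretion.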
DT40 TDP1 no CPT: qHTS for Inhibitors of human tyrosyl-DNA phosphodiesterase 1 (TDP1): qHTS in cells in absence of CPT. DT40 Tdp1-/- hTDP1 cells, no CPT, ATP luminescence, 48 h. Potency, µM (doses to about 46.2 µM), for inactives: at the highest dose activity change, negative = growth inhibition, actives largely listed as inhibitors. 15% of 420,000 active. AID 686978, 2013; also: potency is read from the fitted curve at half-maximal effect; nearly all actives have a fitted effect of over 55% in size
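DT40 Tdp1-/-;hTDP1 cells, no CPT (DMSO vehicle only), 400 cells/well; compounds pin-transferred; ≥48 hr, 37 °C; CellTiter-Glo 30 min RT dark, luminescence read.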
The depositor's hits bear a star; ? = inconclusive; / = not tested or not shown; [ ] = dose if it differs, or a comment. A selection: hits, their analogues and other compounds. The true share with any hit is near 19%. Unless noted, calls follow the shape of the dose curve; as a rule, active = well fitted curve in the direction sought with a large enough effect; inconclusive = small, poorly fitted or top-dose-only effect, or another doubt; inactive = no such curve, though single readings can be large; an effect the other way counts as inactive or inconclusive. Unless noted, % is scaled to controls: 0 for no effect and ±100 for the full control effect.

SMILES	HT1080NT lethal	TDP1 cell CPT	HT1080 IDH1KD tx	IL1B secr inh	DT40 TDP1 no CPT
O=C(COC(=O)COc1ccc(Cl)cc1)NCCNC(=O)COC(=O)COc1ccc(Cl)cc1	0%	15%	3%	-5	?
Cc1ccccc1N1C(=O)c2ccccc2N2C(=O)c3ccccc3C12 (configuration not stated)	0%	8.2µM*	-11%	3	16µM*
COc1cccc(CNc2sc3c(c2C(=O)Nc2ccc(OC)cc2OC)CCC3)c1	/	13µM*	/	/	21µM*
CCOC(=O)CC(NCc1ccc(OC)c(OCC)c1)c1ccc(C)cc1 (configuration not stated)	6%	?	7%	34	?
COc1ccc2[nH]c(C(=O)c3ccccc3)cc2c1	/	0.13µM*	/	/	0.15µM*
C[N+]1(CC(=O)Nc2ccc(F)cc2)CCN(C(=O)c2ccco2)CC1	-12%	-19%	-1%	-22	-4%
O=C(CC1Sc2ccccc2NC1=O)Nc1cccnc1 (configuration not stated)	4%	25%	9%	19	-1%
Cc1ccc(N(C(=O)CNC(=O)c2ccco2)C(C(=O)NC2CCCC2)c2ccncc2)cc1F (configuration not stated)	9%	9%	10%	-2	3%
COc1ccc(/C=N\Nc2ccccn2)c(OC)c1	-2%	2%	-8%	-17	14%
C[C@H](NCc1c[nH]c2ccccc12)c1ccccc1	-11%	21µM*	0%	0	?
O=C(Nc1ccc(C2=NCCN2)cc1)c1ccc(C(=O)Nc2ccc(C3=NCCN3)cc2)c(Cl)c1	-8%	7.3µM*	1%	7	5.2µM*
Fc1ccccc1-c1csc(=Nc2cccnc2)n1CCCn1ccnc1	-2%	26µM*	-8%	?	16µM*
O=C(COc1ccc(F)cc1)NN1C(=O)CSC1=S	-6%	7%	-1%	0	-27%
Cn1c(=O)nc2n(-c3ccc(Cl)c(Cl)c3)c3cc(Cl)ccc3cc-2c1=O	/	14%	/	/	15%
O=c1ccc2cc(O)c(O)cc2o1	?	16µM*	?	19	?
CC(=O)c1c(C)[nH]c(C(=O)OCn2nnc3ccccc3c2=O)c1C	-9%	16µM*	-11%	13	16µM*
CCN1CC(CN(C)Cc2cn(-c3cccc(C)c3)nc2-c2cccc(F)c2)CC1=O (configuration not stated)	2%	16µM*	-7%	?	18µM*
Cc1cc(C)cc(-c2nnc(SCC(=O)N3CCN(C(=O)c4ccco4)CC3)o2)c1	-4%	?	0%	-16	-28%
COc1ccc(NC(=O)Cn2cc(C(=O)c3ccco3)c3ccccc32)cc1	-10%	?	-26%	8	?
COc1ccc(Cn2c(CCC(=O)Nc3ccccc3)nc3cccnc32)cc1	-27%	3%	?	-2	-22%
Cc1cc(C)n(-c2nnc(Nc3ccc(C)c(Cl)c3)c3ccccc23)n1	/	?	/	/	8.2µM*
COC(=O)c1sccc1S(=O)(=O)Nc1ccc(C(O)(C(F)(F)F)C(F)(F)F)cc1	?	18µM*	?	-17	21µM*
CC(=O)Nc1ccc(C(=O)N2CCc3cc4c(cc3C2C)OCCCO4)cc1 (configuration not stated)	-5%	?	-12%	11	18µM*
Cc1ccc(C(NC(N)=O)c2ccccc2)cc1 (configuration not stated)	?	-16%	?	6	?
CCCCN(C)CCCN1C(=O)C2C(C(=O)Nc3cccc(OC)c3)C3C=CC2(O3)C1C(=O)NC1CCCCC1C (configuration not stated)	-2%	-11%	-18%	-26	-11%
O=C(NC1CCCC1)C(c1ccccn1)N(C(=O)c1csnn1)c1ccccc1F (configuration not stated)	1%	-1%	8%	24	-23%
COc1ccc(CNC(=O)COc2cc(O)c3c(c2)OC(C)(C)CC3=O)cc1	4%	33µM*	0%	-7	0.82µM*
